# PubChem BioAssay (Tox21)
# Inconclusive results are not listed. Entries that show only a call come without a potency. Values without a mark were called inactive. Active and inactive are the calls of the source. The call rests on the fitted dose curve; in most records, active means well fitted inhibition curve with a large enough effect in the repeat runs; inconclusive means weak or mixed curves; inactive means no such curve, though single readings can be large or run the other way.
# Biological target: Cytochrome P450 2D6 (Homo sapiens) (UniProt P10635)
# Sequence (P10635 whole entry, looked up): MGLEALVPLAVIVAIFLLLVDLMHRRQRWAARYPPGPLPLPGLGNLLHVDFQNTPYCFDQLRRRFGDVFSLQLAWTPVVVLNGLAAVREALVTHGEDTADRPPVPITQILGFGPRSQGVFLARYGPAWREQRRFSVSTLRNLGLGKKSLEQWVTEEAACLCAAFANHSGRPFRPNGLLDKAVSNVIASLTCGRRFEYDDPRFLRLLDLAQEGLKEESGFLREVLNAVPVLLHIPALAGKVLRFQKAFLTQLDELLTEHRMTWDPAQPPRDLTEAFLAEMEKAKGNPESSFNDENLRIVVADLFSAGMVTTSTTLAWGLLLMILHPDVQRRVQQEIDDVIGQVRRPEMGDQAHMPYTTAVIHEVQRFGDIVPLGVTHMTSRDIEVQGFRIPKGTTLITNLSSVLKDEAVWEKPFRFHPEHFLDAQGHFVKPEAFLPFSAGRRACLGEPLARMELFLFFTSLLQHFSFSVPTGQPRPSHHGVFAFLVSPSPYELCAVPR
# Experiment: Cytochrome P450 Family 2 Subfamily D Member 6 (CYP2D6) small molecule antagonists: luciferase reporter qHTS assay (AID 1671196); further: nearly all actives have a fitted effect of over 50% in size
# Conditions: P450-Glo CYP2D6 enzyme assay, luciferin luminescence, 1 h; series mostly up to 115 µM
# Text: U.S. Tox21 Program National Center for Advancing Translational Sciences [NCATS] U.S. Environmental Protection Agency [EPA] National Institutes of Environmental Health Sciences [NIEHS] National Toxicology Program [NTP] U.S. Food and Drug Administration [FDA] Tox21 Assay Overview: Cytochrome P450 (CYP) enzymes are membrane-bound hemeproteins that play a key role in metabolism of drugs and xenobiotics. Evaluation of the effect of chemicals on CYP isozymes is useful to minimize the adverse drug reactions and toxicities in drug development process. Tox21 chemicals were tested for their effect on CYP enzyme activities by using P450-Glo (TM) screening systems (Promega Corporation, Madison, WI). These systems provide a luminescent method containing proluciferin substrates and are converted to luciferin products by CYP isozymes. The luciferin products formed are detected with a luciferin detection reagent, and the amount of light produced is proportional to CYP activity. P450-Glo (TM) CYP2D6 screening system (Catalog. No. V9890) was used to detect the compounds that interfere in CYP2D6 activity.
# Tox21 Assay Protocol Summary: Two ul of enzyme-substrate mix was dispensed into medium binding white/solid 1536-well plates (Greiner Bio-One North America Inc., Monroe, NC) using a BioRaptr Flying Reagent Dispenser (FRD, Beckman Coulter, Brea, CA). […] The assay plates were incubated at room temperature for 10 min. Then 2 ul of NADPH regeneration solution was added to each well of the assay plates using an FRD and incubated at room temperature for 1 h. The reaction was stopped by adding 4 ul of detection reagent using an FRD and after 20 min incubation at room temperature the luminescence signal was measured using a ViewLux plate reader (Perkin Elmer, Shelton, CT). Data were expressed as relative luminescence units.
# Potency means the concentration at half of the fitted maximal effect.
Compound,Potency,"activity change, negative = inhibition"
O=C(OOC(=O)c1ccccc1)c1ccccc1,inactive,–
CCCCCCC(=O)c1ccccc1,inactive,–
COc1cnc(NS(=O)(=O)c2ccc(N)cc2)nc1,inactive,–
Clc1cc(Cl)c(Cl)c(Cl)c1Cl,inactive,–
C=CCCCCCCCCCCCCCC,–,-17.7% [at 23.6 µM]
C/C=C(\C)C=O,inactive,–
CC(=O)SC[C@@H](C)C(=O)N1CCC[C@H]1C(=O)N[C@@H](Cc1ccccc1)C(=O)O,inactive,–
c1coc(Cn2cccc2)c1,inactive,–
Cc1cc2c(cc1CC(=O)c1sccc1S(=O)(=O)Nc1onc(C)c1Cl)OCO2,2.45 µM (active),–
CC(CC(=O)Cl)CC(C)(C)C (stereo not given),inactive,–
O=C1CCCc2c(O)cccc21,inactive,–
CCCc1ccc(O)c(OC)c1,inactive,–
CN(C)CCCN(C)C,–,-7.64% [at 10.5 µM]
C=CCN(CC=C)CC=C,inactive,–
CC(=O)c1ccc(O)c(C(N)=O)c1,inactive,–
N[C@H]1C(O)O[C@H](CO)[C@@H](O)[C@@H]1O (stereo not given in full),30.9 µM (active),–
CC(O)C(CO)C(C)O (stereo not given),inactive,–
N=C(N)N,inactive,–
Cc1ccccc1C#N,inactive,–
CC(C)(C)OC(=O)c1ccccc1C(=O)O,inactive,–

Compound,Potency,"activity change, negative = inhibition"
CCCCCCCCCCCCCCCC(=O)OC,–,1.63% [at 23.6 µM]
CCOC(=O)c1ccc(N(C)C)cc1,inactive,–
C=CCCCCCCCCOC(C)=O,inactive,–
OCCC(F)(F)C(F)(F)C(F)(F)C(F)(F)C(F)(F)C(F)(F)F,inactive,–
CCC(C)(C)C,inactive,–
C=CC(=O)CC,inactive,–
CO/N=C(\C(=O)O)c1csc(NC(=O)CCl)n1,inactive,–
CCC(C)c1nccnc1OC (stereo not given),inactive,–
COc1cc(NS(=O)(=O)c2ccc(N)cc2)ncn1,inactive,–
CCOC(=O)CC,inactive,–
CCCCCCCCCCCCCCCCN(C)C,3.19 µM (active),–
CC1=C(O)C(=O)CO1,inactive,–
CCCC(=O)OC,inactive,–
CNCCc1ccccn1,inactive,–
CCCCCCCCS(=O)(=O)O,inactive,–
C=COCCCCO,inactive,–
CC[C@@]1(c2ccccc2)NC(=O)N(C)C1=O,inactive,–
Cc1cc(O)c(Cl)cc1C,inactive,–
CC(=O)Nc1ccc(S(=O)(=O)Nc2cc(C)on2)cc1,inactive,–
N#Cc1ccccc1C#N,inactive,–
